This passage reports binding signal results from PMC7862700, “An all-to-all approach to the identification of sequence-specific readers for epigenetic DNA modifications on cytosine”.

Holding throughout (assay): DAPPL (digital affinity profiling via proximity ligation, sequencing); 10 mM Tris-HCl pH 7.5, 50 mM NaCl, 1 mM DTT, 4% glycerol, room temperature, 30 min; GST-TFs on glutathione beads, 16-mer random dsDNA library, 0.1% formaldehyde crosslink after washing; high values mean tight binding
Details in all cases: protein: recombinant; tags: N-terminal GST; dsDNA, one strand shown

The target of one experiment is T1, FLI1 (Homo sapiens, UniProt Q01543 1-452).
T1 sequence: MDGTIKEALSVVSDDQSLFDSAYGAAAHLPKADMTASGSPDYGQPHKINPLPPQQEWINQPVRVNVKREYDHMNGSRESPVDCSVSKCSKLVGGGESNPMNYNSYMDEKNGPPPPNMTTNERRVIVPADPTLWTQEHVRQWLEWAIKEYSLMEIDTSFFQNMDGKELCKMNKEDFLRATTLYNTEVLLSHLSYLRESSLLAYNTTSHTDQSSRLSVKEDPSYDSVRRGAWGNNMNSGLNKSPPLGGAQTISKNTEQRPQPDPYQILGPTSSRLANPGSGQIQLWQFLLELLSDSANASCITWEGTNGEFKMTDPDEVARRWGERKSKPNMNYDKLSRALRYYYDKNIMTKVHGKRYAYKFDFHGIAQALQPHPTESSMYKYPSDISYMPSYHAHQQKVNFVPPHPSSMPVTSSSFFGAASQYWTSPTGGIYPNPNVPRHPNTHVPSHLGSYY
The gist of the method:
(§1)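 Beads coated with glutathione captured GST-fused human transcription factors that had been expressed in yeast, and the factors were then given DNA barcodes and pooled with a tag-only sample. The pools were incubated with 200 nmole of a random double-stranded 16-mer DNA library in Tris/NaCl/DTT/glycerol buffer for 30 min at room temperature, washed, crosslinked with 0.1% formaldehyde and proximity-ligated with BsaI/T4 ligase at 37 °C for 1 h. PCR amplification and Illumina NextSeq500 sequencing came last. Binding signal is each hexamer's read frequency for a factor divided by its frequency for the tag-only sample.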

For the next experiment, the target named is T2, ELK1 (Homo sapiens, UniProt P19419 1-428).
T2 sequence: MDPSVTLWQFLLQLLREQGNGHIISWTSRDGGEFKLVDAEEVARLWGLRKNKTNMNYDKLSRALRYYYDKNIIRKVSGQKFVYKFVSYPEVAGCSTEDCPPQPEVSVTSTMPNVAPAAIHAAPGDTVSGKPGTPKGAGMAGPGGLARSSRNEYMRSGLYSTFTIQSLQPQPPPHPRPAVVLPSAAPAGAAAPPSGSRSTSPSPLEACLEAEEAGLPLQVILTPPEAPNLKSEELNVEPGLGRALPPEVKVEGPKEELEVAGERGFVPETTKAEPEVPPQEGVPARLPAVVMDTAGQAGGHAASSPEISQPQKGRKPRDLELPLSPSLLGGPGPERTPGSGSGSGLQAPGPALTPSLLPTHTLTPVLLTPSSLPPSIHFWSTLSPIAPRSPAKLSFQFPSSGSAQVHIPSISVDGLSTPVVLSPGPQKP
The procedure, abridged: as §1

The next experiment concerns the target T3, GABPA (Homo sapiens, UniProt Q06546 1-454).
T3 sequence: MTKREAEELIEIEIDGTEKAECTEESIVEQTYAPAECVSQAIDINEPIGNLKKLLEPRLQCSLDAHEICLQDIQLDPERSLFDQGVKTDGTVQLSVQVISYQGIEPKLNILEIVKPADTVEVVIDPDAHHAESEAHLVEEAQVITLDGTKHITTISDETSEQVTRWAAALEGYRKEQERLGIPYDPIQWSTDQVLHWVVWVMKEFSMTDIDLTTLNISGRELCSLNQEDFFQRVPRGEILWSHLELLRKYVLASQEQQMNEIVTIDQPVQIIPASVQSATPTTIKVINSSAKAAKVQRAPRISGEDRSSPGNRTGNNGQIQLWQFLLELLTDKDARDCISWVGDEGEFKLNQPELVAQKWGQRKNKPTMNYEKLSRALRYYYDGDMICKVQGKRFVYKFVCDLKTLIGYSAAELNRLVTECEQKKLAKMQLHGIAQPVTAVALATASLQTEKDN
The procedure, abridged: as §1

For another experiment, the target named is T4, ERG (Homo sapiens, UniProt P11308 1-479).
T4 sequence: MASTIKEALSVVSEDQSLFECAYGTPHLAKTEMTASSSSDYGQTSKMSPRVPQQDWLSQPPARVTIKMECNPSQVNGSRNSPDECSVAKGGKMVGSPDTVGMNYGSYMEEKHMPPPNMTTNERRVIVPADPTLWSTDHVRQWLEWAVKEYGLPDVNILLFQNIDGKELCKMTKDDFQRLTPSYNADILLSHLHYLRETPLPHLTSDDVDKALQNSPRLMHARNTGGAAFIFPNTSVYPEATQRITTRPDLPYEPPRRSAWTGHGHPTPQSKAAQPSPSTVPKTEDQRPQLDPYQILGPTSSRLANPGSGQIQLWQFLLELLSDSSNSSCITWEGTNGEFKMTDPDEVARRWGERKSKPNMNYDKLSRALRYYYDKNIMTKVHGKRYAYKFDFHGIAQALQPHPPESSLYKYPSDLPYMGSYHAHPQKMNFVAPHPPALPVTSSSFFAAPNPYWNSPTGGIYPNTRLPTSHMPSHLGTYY
The procedure, abridged: as §1

For another experiment, the target named is ELF1 (Homo sapiens, UniProt P32519 1-619). The gist of the method: as §1
ELF1, sequence (P32519 whole entry): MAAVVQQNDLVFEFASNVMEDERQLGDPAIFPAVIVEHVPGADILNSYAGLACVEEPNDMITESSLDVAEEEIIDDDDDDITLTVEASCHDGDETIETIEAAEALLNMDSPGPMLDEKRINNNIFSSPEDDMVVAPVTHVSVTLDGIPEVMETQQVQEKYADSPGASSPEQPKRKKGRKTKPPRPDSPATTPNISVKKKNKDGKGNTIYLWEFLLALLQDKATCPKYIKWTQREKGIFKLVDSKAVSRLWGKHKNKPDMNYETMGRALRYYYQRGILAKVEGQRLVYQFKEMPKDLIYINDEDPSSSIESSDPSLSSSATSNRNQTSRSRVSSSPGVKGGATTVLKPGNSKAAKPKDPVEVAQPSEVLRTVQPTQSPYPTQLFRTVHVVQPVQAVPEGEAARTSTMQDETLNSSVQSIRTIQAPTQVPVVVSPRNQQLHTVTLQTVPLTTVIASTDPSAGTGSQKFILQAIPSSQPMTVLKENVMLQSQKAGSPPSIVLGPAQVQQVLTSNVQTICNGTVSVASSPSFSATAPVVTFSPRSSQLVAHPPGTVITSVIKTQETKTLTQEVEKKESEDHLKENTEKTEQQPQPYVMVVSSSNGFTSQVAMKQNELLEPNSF
The target of the next experiment is T5, EHF (Homo sapiens, UniProt Q9NZC4 1-300).
T5 sequence: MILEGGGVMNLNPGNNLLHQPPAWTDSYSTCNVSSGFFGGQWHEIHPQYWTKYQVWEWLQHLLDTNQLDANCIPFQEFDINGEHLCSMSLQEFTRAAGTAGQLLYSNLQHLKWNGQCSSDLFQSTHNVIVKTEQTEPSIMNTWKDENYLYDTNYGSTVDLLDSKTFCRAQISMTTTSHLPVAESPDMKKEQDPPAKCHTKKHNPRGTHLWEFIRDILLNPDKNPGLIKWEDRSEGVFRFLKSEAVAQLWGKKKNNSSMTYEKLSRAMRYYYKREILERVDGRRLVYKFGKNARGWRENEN
The procedure, abridged:
as §1

A further experiment concerns the target SPI1 (Homo sapiens, UniProt P17947 1-270). The procedure, abridged:
as §1

A further experiment addresses SPIB (Homo sapiens, UniProt Q01892 1-262). The gist of the method: as §1
For another experiment, the target named is T6, ELK3 (Homo sapiens, UniProt P41970 1-407).
T6 sequence: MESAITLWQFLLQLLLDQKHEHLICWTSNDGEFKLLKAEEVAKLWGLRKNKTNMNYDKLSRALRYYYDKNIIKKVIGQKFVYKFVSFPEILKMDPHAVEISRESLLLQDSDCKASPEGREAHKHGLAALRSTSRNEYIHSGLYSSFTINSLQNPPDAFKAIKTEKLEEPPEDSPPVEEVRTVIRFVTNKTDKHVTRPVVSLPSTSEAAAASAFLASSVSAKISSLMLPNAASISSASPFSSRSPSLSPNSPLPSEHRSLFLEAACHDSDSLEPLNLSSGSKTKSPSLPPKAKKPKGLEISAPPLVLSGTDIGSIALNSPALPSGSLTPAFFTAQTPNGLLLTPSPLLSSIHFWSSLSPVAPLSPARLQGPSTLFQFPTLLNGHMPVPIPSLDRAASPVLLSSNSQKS
The gist of the method: as §1

A further experiment has as its target T7, FEV (Homo sapiens, UniProt Q99581 1-238).
T7 sequence: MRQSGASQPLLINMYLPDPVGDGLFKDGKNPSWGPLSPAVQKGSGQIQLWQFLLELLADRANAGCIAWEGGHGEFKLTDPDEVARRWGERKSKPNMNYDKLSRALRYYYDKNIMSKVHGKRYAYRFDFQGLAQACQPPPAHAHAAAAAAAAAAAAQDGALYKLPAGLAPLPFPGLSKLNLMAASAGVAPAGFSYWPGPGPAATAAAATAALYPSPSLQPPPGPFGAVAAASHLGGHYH
The procedure, abridged: as §1

The target in a further experiment is ETV5 (Homo sapiens, UniProt P41161 1-510). The procedure, abridged: as §1
ETV5, sequence (P41161 whole entry): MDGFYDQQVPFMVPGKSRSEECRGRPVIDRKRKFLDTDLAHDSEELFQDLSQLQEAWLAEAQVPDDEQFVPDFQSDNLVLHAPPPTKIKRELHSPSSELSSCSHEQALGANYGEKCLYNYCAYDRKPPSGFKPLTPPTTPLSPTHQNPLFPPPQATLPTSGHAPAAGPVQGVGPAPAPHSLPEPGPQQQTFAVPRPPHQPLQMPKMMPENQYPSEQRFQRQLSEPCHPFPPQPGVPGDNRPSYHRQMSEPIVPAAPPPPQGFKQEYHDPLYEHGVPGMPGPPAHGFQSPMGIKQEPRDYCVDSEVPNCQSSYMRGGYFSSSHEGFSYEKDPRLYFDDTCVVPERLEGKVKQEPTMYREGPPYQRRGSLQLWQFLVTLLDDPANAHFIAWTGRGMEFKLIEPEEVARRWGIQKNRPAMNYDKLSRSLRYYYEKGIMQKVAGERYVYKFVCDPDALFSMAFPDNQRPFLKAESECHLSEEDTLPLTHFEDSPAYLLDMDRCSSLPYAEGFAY
A further experiment deals with ELF4 (Homo sapiens, UniProt Q99607 1-663). The gist of the method:
as §1

The next experiment concerns the target ETV1 (Homo sapiens, UniProt P50549 1-477). The gist of the method:
as §1

Another experiment deals with T8, ERF (Homo sapiens, UniProt P50548 1-548).
T8 sequence: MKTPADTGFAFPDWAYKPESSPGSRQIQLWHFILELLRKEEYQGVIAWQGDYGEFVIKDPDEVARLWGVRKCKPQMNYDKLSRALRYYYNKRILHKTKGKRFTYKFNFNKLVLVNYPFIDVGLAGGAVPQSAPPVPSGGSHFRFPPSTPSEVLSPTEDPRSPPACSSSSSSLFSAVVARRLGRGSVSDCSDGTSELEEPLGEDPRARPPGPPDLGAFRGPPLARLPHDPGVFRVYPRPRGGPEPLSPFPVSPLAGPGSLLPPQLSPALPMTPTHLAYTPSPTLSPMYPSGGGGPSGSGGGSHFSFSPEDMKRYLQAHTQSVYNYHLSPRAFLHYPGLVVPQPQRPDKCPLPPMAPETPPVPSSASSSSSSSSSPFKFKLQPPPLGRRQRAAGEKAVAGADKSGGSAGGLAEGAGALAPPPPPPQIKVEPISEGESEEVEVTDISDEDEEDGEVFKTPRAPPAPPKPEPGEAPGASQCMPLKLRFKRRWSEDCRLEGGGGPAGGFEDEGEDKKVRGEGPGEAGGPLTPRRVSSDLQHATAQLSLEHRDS
The gist of the method: as §1

A further experiment deals with T9, ETV3L (Homo sapiens, UniProt Q6ZN32 1-361).
T9 sequence: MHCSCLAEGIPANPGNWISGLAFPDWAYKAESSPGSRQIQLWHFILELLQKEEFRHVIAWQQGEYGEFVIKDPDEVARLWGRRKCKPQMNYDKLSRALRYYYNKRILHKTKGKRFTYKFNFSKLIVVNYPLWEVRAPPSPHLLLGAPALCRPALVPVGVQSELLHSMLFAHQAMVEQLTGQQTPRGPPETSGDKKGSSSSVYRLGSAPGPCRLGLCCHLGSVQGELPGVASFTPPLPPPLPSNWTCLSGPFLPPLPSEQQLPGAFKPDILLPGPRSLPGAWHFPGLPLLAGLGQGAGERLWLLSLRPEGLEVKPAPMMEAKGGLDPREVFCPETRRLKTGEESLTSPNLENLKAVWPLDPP
The procedure, abridged:
as §1

The target of another experiment is T10, ETS2 (Homo sapiens, UniProt P15036 1-469).
T10 sequence: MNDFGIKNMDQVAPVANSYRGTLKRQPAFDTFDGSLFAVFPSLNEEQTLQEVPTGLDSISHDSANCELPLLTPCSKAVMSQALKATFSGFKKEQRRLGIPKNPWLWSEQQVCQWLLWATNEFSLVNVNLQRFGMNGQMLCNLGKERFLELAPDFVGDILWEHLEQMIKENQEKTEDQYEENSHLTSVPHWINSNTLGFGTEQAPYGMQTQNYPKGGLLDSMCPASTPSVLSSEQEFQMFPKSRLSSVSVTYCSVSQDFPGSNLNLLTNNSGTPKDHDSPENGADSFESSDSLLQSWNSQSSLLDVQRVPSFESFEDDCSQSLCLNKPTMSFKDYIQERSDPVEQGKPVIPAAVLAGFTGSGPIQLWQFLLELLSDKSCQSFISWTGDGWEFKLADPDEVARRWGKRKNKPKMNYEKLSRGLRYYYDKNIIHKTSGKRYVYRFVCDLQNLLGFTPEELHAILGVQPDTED
The procedure, abridged: as §1

In a further experiment the target is T11, ELF5 (Homo sapiens, UniProt Q9UKW6-2 1-255).
T11 sequence: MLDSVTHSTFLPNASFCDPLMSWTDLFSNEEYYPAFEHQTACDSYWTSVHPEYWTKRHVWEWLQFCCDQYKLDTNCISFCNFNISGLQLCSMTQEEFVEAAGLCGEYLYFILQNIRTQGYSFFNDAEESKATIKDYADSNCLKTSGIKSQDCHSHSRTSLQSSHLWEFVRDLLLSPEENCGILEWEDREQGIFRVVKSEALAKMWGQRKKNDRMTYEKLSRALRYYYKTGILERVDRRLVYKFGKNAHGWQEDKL
The gist of the method:
as §1

The target of a further experiment is T12, ETV3 (Homo sapiens, UniProt P41162-2 1-143).
T12 sequence: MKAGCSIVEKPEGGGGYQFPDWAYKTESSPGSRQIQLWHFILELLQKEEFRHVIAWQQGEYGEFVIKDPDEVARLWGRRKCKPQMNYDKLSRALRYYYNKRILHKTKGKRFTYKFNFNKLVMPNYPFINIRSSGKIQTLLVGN
The gist of the method: as §1

For a further experiment, the target named is ETV6 (Homo sapiens, UniProt P41212 1-452). The procedure, abridged:
as §1

ELF4, sequence (Q99607 whole entry): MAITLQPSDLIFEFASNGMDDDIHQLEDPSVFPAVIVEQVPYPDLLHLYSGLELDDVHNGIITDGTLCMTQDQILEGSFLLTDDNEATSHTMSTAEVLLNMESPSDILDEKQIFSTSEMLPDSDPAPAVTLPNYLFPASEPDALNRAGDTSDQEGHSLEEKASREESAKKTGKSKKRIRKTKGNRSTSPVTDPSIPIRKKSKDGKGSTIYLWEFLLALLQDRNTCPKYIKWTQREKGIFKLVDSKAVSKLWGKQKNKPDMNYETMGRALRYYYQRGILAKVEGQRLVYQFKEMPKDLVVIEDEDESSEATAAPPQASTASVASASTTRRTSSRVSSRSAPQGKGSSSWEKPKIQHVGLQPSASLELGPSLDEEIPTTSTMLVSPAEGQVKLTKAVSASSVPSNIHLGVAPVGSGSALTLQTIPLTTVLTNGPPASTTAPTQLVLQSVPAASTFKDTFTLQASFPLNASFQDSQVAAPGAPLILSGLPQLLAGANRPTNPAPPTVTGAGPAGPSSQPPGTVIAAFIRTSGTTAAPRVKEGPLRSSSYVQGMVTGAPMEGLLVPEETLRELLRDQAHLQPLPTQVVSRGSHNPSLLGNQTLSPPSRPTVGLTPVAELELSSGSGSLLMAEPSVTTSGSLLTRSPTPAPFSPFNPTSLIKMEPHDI
ETV1, sequence (P50549 whole entry): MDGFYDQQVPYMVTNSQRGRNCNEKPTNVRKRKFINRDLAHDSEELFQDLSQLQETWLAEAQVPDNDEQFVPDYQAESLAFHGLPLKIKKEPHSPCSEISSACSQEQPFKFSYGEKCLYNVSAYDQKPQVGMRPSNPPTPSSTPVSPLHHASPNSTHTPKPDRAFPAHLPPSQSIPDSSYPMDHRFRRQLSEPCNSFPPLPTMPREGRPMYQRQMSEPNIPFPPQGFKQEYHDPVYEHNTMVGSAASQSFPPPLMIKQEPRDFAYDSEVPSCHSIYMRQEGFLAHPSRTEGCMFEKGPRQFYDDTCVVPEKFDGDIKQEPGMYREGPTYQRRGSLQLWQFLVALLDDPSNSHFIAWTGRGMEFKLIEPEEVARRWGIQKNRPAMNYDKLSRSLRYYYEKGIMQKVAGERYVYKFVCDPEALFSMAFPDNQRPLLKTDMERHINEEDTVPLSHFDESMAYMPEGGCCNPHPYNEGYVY
ETV6, sequence (P41212 whole entry): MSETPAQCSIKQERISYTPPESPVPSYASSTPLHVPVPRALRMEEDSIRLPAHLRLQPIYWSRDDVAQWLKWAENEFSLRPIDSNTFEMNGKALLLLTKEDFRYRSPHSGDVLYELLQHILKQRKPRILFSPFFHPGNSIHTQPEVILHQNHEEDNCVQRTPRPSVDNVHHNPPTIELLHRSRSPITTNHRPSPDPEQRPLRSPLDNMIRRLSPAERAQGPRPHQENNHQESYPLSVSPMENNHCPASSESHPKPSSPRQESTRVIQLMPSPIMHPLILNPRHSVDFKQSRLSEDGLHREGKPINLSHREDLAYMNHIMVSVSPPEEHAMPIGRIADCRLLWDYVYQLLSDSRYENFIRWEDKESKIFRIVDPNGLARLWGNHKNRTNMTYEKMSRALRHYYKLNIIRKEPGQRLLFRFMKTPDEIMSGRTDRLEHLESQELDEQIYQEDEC
SPIB, sequence (Q01892 whole entry): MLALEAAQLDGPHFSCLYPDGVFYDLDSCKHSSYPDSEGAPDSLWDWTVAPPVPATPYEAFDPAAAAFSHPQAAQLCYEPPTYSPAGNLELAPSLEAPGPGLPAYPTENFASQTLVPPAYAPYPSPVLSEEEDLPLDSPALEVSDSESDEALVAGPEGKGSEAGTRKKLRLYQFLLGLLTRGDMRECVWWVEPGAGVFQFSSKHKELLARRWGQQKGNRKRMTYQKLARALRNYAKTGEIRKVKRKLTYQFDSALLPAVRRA

For GTTGAC, the binding signal with FLI1 was 1.11 fold enrichment (6-mer frequency, TF over GST control); with ELK1, 1.03 fold enrichment (6-mer frequency, TF over GST control); with GABPA, 1.19 fold enrichment (6-mer frequency, TF over GST control); with ERG, 1.22 fold enrichment (6-mer frequency, TF over GST control); in the experiment with ELF1 it was 1.2 fold enrichment (6-mer frequency, TF over GST control); in the experiment with EHF it was 1.17 fold enrichment (6-mer frequency, TF over GST control). In addition, the binding signal with SPI1 was 1.15 fold enrichment (6-mer frequency, TF over GST control); with SPIB, 1.22 fold enrichment (6-mer frequency, TF over GST control); with ELK3, 1.2 fold enrichment (6-mer frequency, TF over GST control); with FEV, 1.18 fold enrichment (6-mer frequency, TF over GST control); with ETV5, 1.01 fold enrichment (6-mer frequency, TF over GST control); in the experiment with ELF4, 1.15 fold enrichment (6-mer frequency, TF over GST control). Also, the binding signal with ETV1 is 1.06 fold enrichment (6-mer frequency, TF over GST control); with ERF, 1.43 fold enrichment (6-mer frequency, TF over GST control); with ETV3L, 1.19 fold enrichment (6-mer frequency, TF over GST control); in the experiment with ETS2, 1.17 fold enrichment (6-mer frequency, TF over GST control); with ELF5, 1.07 fold enrichment (6-mer frequency, TF over GST control); in the experiment with ETV3, 1.04 fold enrichment (6-mer frequency, TF over GST control). Also, the binding signal with ETV6 was 1.21 fold enrichment (6-mer frequency, TF over GST control).
